# Test results as given in PubChem BioAssay (NCI).
# This is part of a sample that, as a whole, favours compounds with a hit. Of some 83,000 tested, about 20% had one in any assay.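 In brief: 96-well plates, 48 h treatment, single concentration, percent growth endpoint.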 A number with no mark means an inactive call. Active and inactive are the calls of the source. How the source made its calls: active means growth percent below 10; inactive means the rest.
# Experiments:
# Assay in all cases: NCI-60 one-dose screen, 48 h (100 = growth as untreated, 0 = no growth, -100 = all killed)
# Conditions in all cases: 10 µM unless noted
# [1] = tested on: T-47D breast
# [2] = tested on: BT-549 breast
# [3] = tested on: MDA-MB-435 melanoma
# [4] = tested on: SW-620 colon
# [5] = tested on: MCF7 breast
# [6] = tested on: HCT-116 colon
# [7] = tested on: HCC-2998 colon
# [8] = tested on: KM12 colon
Structure (SMILES),growth [1],growth [2],growth [3],growth [4],growth [5],growth [6],growth [7],growth [8]
COc1cc2ncnc(-n3ncc4cc(NC(=O)Nc5ccc(Cl)c(Cl)c5)ccc43)c2cc1OC,-0.727% (active),-26.9% (active),-31.1% (active),-32.4% (active),-34.8% (active),23.9%,15.4%,0.483% (active)
CNc1nc2ncn(C)c2c(=O)[nH]1,91.4%,88.7%,94.6%,95.7%,96%,100%,90.7%,86.8%
CCn1cnc(C[C@H](NC(=O)[C@@H](NC(=O)Nc2cc(C(F)(F)F)cc(C(F)(F)F)c2)C(C)(C)C)C(=O)OC)c1,-58% [100 µM] (active),-86.2% [100 µM] (active),-90.7% [100 µM] (active),-60% [100 µM] (active),-62% [100 µM] (active),-81% [100 µM] (active),-89.3% [100 µM] (active),–
COc1nc(OC)nc(-c2cc(-c3cc(OC)c(OC)c(OC)c3)no2)n1,103%,120%,111%,102%,93.7%,105%,112%,102%
CCCCCCNC(=O)Oc1ccc(/C(=C(/C)Cc2ccc(OC)cc2)c2ccc(OCCN3CCCCC3)cc2)cc1,42%,92.5%,91.5%,84.6%,30.6%,63.7%,94.9%,85.6%
O=C1C=C(OCC=C(C(F)(F)F)C(F)(F)F)c2ccccc2C1=O,-68.9% (active),39%,-40.2% (active),-34.9% (active),-76.8% (active),-33.3% (active),-12.1% (active),43.3%
O=C(Nc1ccc(Cl)c(Cl)c1)O/N=C\c1c(Cl)ccc([N+](=O)[O-])c1Cl,-46.8% (active),-6.07% (active),-31% (active),-79.3% (active),-62.9% (active),-83.5% (active),-64.7% (active),-71.8% (active)
CCCNC(=O)Oc1ccc(/C(=C(/C)Cc2ccc(OC)cc2)c2ccc(OCCN3CCCCC3)cc2)cc1,45.4%,92.9%,92.5%,90.4%,31.8%,73%,84.6%,94%
Oc1ccc(N=Nc2ccc(N=Nc3ccccc3)cc2)cc1,16.4%,49%,19.6%,44.7%,22.8%,33.3%,17.2%,27.8%
O=C(/C=C/c1ccc(Cl)cc1)c1ccc(Cl)cc1,114%,101%,80.3%,88.8%,16.9%,69.8%,92.7%,83.3%
CC1(C)C(O)NC(Cl)=C(C#N)C1(C#N)C#N (configuration not stated),106%,104%,113%,102%,107%,101%,90.4%,112%
[N-]=[N+]=Nc1ncc(-c2ccc(C(F)(F)F)cc2)c(NC2CCCCCC2)n1,21.3% [100 µM],45.4% [100 µM],19.1% [100 µM],27.2% [100 µM],16.3% [100 µM],16% [100 µM],39.7% [100 µM],–
Nc1ccc(S(=O)(=O)Nc2cc(F)cc(F)c2)cc1,105%,88.1%,102%,91.6%,108%,109%,106%,107%
Cc1nc2ccccc2c(=O)n1-c1cccc(OCc2cn(-c3cccc(O)c3)nn2)c1,68.4%,99.8%,108%,104%,94.3%,95.2%,103%,95.2%
CCCCCCCCCCCCCCCCNC(=S)N/N=C/c1ccc(OC)cc1,103%,104%,107%,107%,102%,89.6%,113%,97.9%
COc1ccc(Cn2cc3c(c2-c2ccc(OC)cc2)CCc2cnoc2-3)cc1,38.7%,30.3%,-29.7% (active),22.6%,4.23% (active),4.82% (active),-30.2% (active),5.5% (active)
CCC1(CC)C(OC)NC(Br)=C(C#N)C1(C#N)C(N)=O (configuration not stated),113%,104%,107%,101%,110%,110%,121%,103%

Structure (SMILES),growth [1],growth [2],growth [3],growth [4],growth [5],growth [6],growth [7],growth [8]
O=C1Nc2ccccc2/C1=C/c1cn(CC(O)Cn2cc(/C=C3\C(=O)Nc4ccccc43)c3ccccc32)c2ccccc12 (configuration not stated),-46.1% (active),-55.3% (active),-87.6% (active),-60.4% (active),-67.5% (active),-64.2% (active),-16.9% (active),-80.9% (active)
COC(=O)CC(=O)C(=O)OC,99.9%,101%,120%,104%,97.6%,93.4%,104%,106%
CC(=O)Nc1ccc(S(=O)(=O)Cl)cc1,101%,114%,115%,115%,96%,111%,108%,107%
S=C(N/N=C/c1cc(Cl)cc(Cl)c1)NC12CC3CC(CC(C3)C1)C2,-8.35% (active),98%,78.4%,73.8%,82.5%,69.4%,115%,105%
CCC(C)(C)c1ccc(OCCCCCCN2CCNCC2)cc1,40%,89.1%,25.9%,-10.4% (active),4.81% (active),6.39% (active),-13.5% (active),25.2%
COC1=C(OC)C(=O)c2ccccc2C1=O,59.1%,101%,111%,97%,86.3%,96.2%,94.5%,105%
COc1cc(CNC(=O)CCCC/C=C/C(C)C)ccc1OCc1nnc(Nc2ccccc2F)o1,65%,76.9%,100%,98.9%,66.9%,53.5%,90.8%,78.8%
CC(C)(C)C(=O)CCCCCCCC/C=C/CCCC(O)c1ccco1 (configuration not stated),104%,105%,113%,113%,105%,109%,88.6%,113%
CCCCCCN(CCCCCC)CCC(=O)Nc1ccc(S(=O)(=O)c2ccc(NC(=O)CCN(CCCCCC)CCCCCC)cc2)cc1,60%,87.5%,90.5%,84.6%,68.7%,61.2%,32.5%,89.5%
CCCCCCCCCCCCOC(=O)/C=C\C(=O)NC(N)=O,80.3%,67.7%,84.7%,91.2%,64.3%,68.2%,110%,95.4%
COc1ccc(C(=O)CN2C(=O)NC(c3ccccc3)(c3ccccc3)C2=O)cc1,95.2%,105%,104%,96.8%,102%,106%,106%,109%
CC1(C)CC(=O)C2=C(C1)Oc1nc(N)c(C#N)c(N)c1C2c1ccc(F)cc1 (configuration not stated),116%,100%,112%,101%,109%,109%,132%,109%
CCOC(=O)C1=C(c2ccccc2)NC(=O)NC1CN1C(=O)c2ccccc2C1=O (configuration not stated),99%,129%,114%,107%,98.3%,99.6%,62.9%,113%
COC(=O)/C(Br)=C/c1c[nH]c2ccc(Br)cc12,72%,88.7%,85.7%,94.4%,75%,69.1%,102%,92%
O=C1C(=O)c2ccccc2C(O)=C1CCCc1ccc(C2CCCC2)cc1,59.8%,40.3%,42%,24.3%,33.3%,16.6%,36.7%,27.6%
CC1(c2ccc(Br)cc2)NC(=O)NC1=O (configuration not stated),82.2%,90.4%,113%,106%,101%,99.5%,106%,101%
